Here are results for 52 compounds from PubChem BioAssay AID488835 (Broad Institute, 2010).

The structures appear in SMILES notation. Among all 1,400 compounds or so, about 140 (10%) were called active. A selection follows. Measured potencies and affinities stand elsewhere. Unmarked numbers belong to inactive results.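 The calls were made as follows: active = Half-maximal inhibitory dose from the fit at or below ten times the top valid tested dose; inconclusive = Invalid fit, or flat curve showing 30 to 70% inhibition; inactive = the rest.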

Chain of Lysine-specific demethylase 4C (Homo sapiens) (Q9H3R0 1-420 limits assumed): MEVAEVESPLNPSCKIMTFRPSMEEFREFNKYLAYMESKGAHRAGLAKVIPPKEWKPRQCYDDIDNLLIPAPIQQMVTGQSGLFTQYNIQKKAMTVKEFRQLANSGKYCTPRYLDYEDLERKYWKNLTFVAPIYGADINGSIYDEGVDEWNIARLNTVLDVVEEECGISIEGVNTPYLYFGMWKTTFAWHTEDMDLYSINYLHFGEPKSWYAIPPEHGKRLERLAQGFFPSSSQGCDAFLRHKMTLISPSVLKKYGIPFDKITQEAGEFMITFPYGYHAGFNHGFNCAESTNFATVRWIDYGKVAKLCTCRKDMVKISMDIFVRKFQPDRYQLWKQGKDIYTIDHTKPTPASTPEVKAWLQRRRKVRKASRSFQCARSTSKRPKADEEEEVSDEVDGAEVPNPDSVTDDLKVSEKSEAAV

The assay addresses Lysine-specific demethylase 4C (Homo sapiens) (UniProt Q9H3R0). Put plainly: inhibition of JMJD2C H3K9me3 demethylation – biochemical, DELFIA europium, cherry-picked samples, dose response (AID 488835).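 Also: signal is the H3K9me2 demethylation product detected by a dimethyl-specific antibody.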 The conditions noted are these: GST-JMJD2C(1-420); series mostly up to 6 µM; activity change, negative = inhibition: at the top concentration.
As to `O=S(=O)(c1ccc2ccccc2c1)N(CC(O)COCc1ccco1)c1ccccc1` (configuration not stated), the “activity change, negative = inhibition” value was 0.0161%. Consider `CCOc1cc(/C=C\c2[nH]c(=O)[nH]c(=O)c2[N+](=O)[O-])ccc1OC(C)CC` (configuration not stated), for which the “activity change, negative = inhibition” value is -8.92%. With `O=C(NC1CC2CCC1C2)C1COc2ccccc2O1` (configuration not stated), the “activity change, negative = inhibition” value is 2.97%. Regarding `O=C(CN1C(=O)c2ccccc2C1=O)NCC1COc2ccccc2O1` (configuration not stated), the “activity change, negative = inhibition” value is 0.969%. The value for `COc1ccc(NC(=O)c2cccc(N3C(=O)C4CC=C(C)CC4C3=O)c2)c(OC)c1` (configuration not stated) was 6.73%. Turning to `COc1ccc(C2/C(=C(/O)c3ccccc3)C(=O)C(=O)N2CCN2CCOCC2)c(OC)c1` (configuration not stated), the “activity change, negative = inhibition” value was 5.45%. As to `CCC(=O)Nc1ccccc1Nc1cc(C#N)c(C#N)cc1[N+](=O)[O-]`, the “activity change, negative = inhibition” value was 2.52%. For `O=[N+]([O-])c1ccccc1N/N=C\c1ccccc1Cl` the value was -1.36%; for `COc1cccc(/C=N/NC(=O)CNC(=O)c2cccs2)c1O`, -7.57%. Consider `Fc1cccc(/C=N/Nc2nc3ccccc3[nH]2)c1`, for which the “activity change, negative = inhibition” value was 2.18%. As for `O=C(O)CSc1nnc(COc2cccc3cccnc23)n1-c1cccc(C(F)(F)F)c1`, the “activity change, negative = inhibition” value is -0.453%.

Regarding `CCCCN(C)C(=O)CCC(=O)NNc1nc2ccccc2c2nc(C)nn12`, the “activity change, negative = inhibition” value is -5.21%. Turning to `CCCCOC(=O)Cn1cnc2ccc(Br)cc2c1=O`, the “activity change, negative = inhibition” value was 3.8%. For `CCc1ccc2oc(=O)cc(CN3CCOCC3)c2c1` the value was 5.79%; for `Cc1cccn2c(=O)c(C(=O)NC3CC(C)CC(C)(C)C3)c(O)nc12` (configuration not stated), -4.7%; for `Cc1cccc(NC(=O)C2CCN(S(=O)(=O)c3cccc4nsnc34)CC2)n1`, 1.5%.

Take `CCOc1ccc(NCc2nnc(SCC(=O)Nc3cc(C)on3)n2-c2ccccc2OC)cc1`: the “activity change, negative = inhibition” value was 2.44%. For `CC(=O)Nc1ccc(NC(=O)CSc2ncnn2-c2ccccc2)cc1` the value was -0.718%; for `COCCNC(=S)N1CCN(C)CC1`, -0.745%; for `C/C(=N\N1CCN(c2ccccc2)CC1)c1ccncc1`, -0.735%.

`COc1ccc(OCC(=O)N/N=C/C(C)=C/c2ccco2)c(Br)c1`: the “activity change, negative = inhibition” value was -10.9%. The value for `COc1ccc(OC)c(/C=N/NC(=O)CNC(=O)c2ccc(S(=O)(=O)N3CCOCC3)cc2)c1` was -0.0536%. For `CC(C)(C)n1nnnc1C(c1cccnc1)N1CCN(c2ccccc2)CC1` (configuration not stated) the value was 4.33%; for `Cc1cccc(N2CCN(C(=O)c3ccc(CS(=O)(=O)c4ccccc4C)o3)CC2C)c1` (configuration not stated), -3.17%; for `Cc1ccc(C(O)(C(=O)NNc2ccccn2)c2ccc(C)cc2)cc1`, 0.26%. On to `Cc1ccc(C)c(N(C(=O)c2csnn2)C(C(=O)NC2CCCC2)c2cccnc2)c1` (configuration not stated), for which the “activity change, negative = inhibition” value is -1.11%.

Turning to `CN(c1cccc(Cl)c1)S(=O)(=O)c1cccc(C(=O)Nc2ccc3c(c2)CCC3)c1`, the “activity change, negative = inhibition” value was 0.113%.

`O=C(O)COc1ccc(NC(=O)C(c2ccccc2)c2ccccc2)cc1`: the “activity change, negative = inhibition” value is 1.53%. As for `Cc1ccc(-n2nnc3c(SCC(=O)NCC4CCCO4)ncnc32)cc1` (configuration not stated), the “activity change, negative = inhibition” value is 8.21%. The value for `CC(=O)c1sc(NC(=O)c2ccc(C)cc2)nc1C` was 1.55%. The value for `Cc1ccc(CNC(=O)Cc2ccc(-c3ccccc3)cc2)cc1` was -0.123%. With `NCCN1CCN2C(=O)CN(C(=O)c3ccccc3)CC12` (configuration not stated), the “activity change, negative = inhibition” value was -1%. Consider `CC(CC(=O)Nc1cc([N+](=O)[O-])ccc1Cl)c1ccccc1` (configuration not stated), for which the “activity change, negative = inhibition” value is -1.51%. For `COc1ccc(NC(=O)CCN2CCCCCC2)cc1` the value was -0.0182%; for `COc1ccc(N(CC(=O)Nc2ccc(S(=O)(=O)N3CCCC3)cc2)S(C)(=O)=O)cc1OC`, 1.62%; for `Cc1ccc(NC(=O)c2ccc(OC(=O)CCN3C(=O)c4ccccc4C3=O)cc2)cc1`, -0.588%. Consider `Cc1ccc(NC(=O)CSc2nnc(-c3cccs3)n2Cc2ccco2)cc1`, for which the “activity change, negative = inhibition” value was 7.83%. Take `COc1ccc(N2CCN(C(=O)CSc3nnc(-c4cccnc4)n3-c3ccccc3)CC2)cc1`: the “activity change, negative = inhibition” value was 0.58%. The value for `COc1cc(S(=O)(=O)N(Cc2cccs2)CC2CCCO2)ccc1-n1cnnn1` (configuration not stated) was -8.7%; that for `CCOC(=O)c1sc2nc(N3CCOCC3)c3c(c2c1N)CCN(Cc1ccccc1)C3` was 3.71%. As to `CCOC(=O)c1c(C)[nH]c(C)c1S(=O)(=O)N(C)CC(=O)N(C)Cc1ccccc1`, the “activity change, negative = inhibition” value is 1.88%. For `CCOC(=O)c1c(S(=O)(=O)N2CCN(c3ccc(F)cc3)CC2)c(C)n(C)c1C` the value was -2.99%; for `C[C@H]1CN([C@@H](C)CO)C(=O)c2cccc(NS(=O)(=O)c3ccc(F)cc3)c2O[C@H]1CN(C)S(=O)(=O)c1cn(C)cn1`, -2.25%; for `Cc1ccc(C(=O)CN2C(=O)C(=O)N(Cc3ccccc3)C2=O)cc1`, 1.89%. The value for `COc1cccc(/C=C/C(=O)OCC(=O)NCc2ccc(Cl)cc2)c1` was 0.388%; that for `Cc1ccc(C(=O)NCc2ccco2)cc1Br` was -7.8%. The value for `O=C(Nc1c(Cl)cccc1Cl)c1cc(-c2ccco2)on1` was 4.55%; that for `Cc1ccc(S(=O)(=O)N(C)C[C@@H]2Oc3ccc(NC(=O)Cn4cnnn4)cc3C(=O)N([C@@H](C)CO)C[C@H]2C)cc1` was 4.47%; that for `CCn1c(CNC(=O)Cc2ccc(OC)cc2)nnc1SCC(=O)NC1CCCCC1` was 0.869%.

For `CCn1nnnc1SCC(=O)NCc1cccs1`, the “activity change, negative = inhibition” value is 4.72%.

Take `Cc1ccccc1-c1ccc(=O)n(CC(=O)Nc2ccc(N3CCOCC3)cc2)n1`: the “activity change, negative = inhibition” value was -3.19%. For `CC(C)CC(=O)Nc1ccccc1N1CCOCC1` the value was 5.48%.
